Akt phos inh: Akt phosphorylation inhibition; Neuro2A IGF-stimulated pAkt S473 HTRF, 20 min; hits give low values; activity change, % for hits at 50 µM; 360,000 tested, 0.32% active; in the data active means activity change below about -80%; inconclusive means mostly about -51% to -80%; further: on the % scale 0 is the no-effect control and ±100 the full control effect
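Neuro2A cells in DMEM with 0.5% FBS, overnight at 37 deg C, given compound at single 50 µM final, then IGF (6 nM final) for 20 min at 37 deg C. Lysed; phospho-Akt Ser473 by HTRF after 24 h, 665/615 ratio.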
hERG WT inh: blocks the wildtype human KCNH2 potassium channel. activity change, % at 1.84 µM. U2OS, BacMam KCNH2, thallium flux FluxOr; hits give low values. AID 720551. Q12809. 340,000 tested, 0.37% active;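 active means maximum activity change below -70%; inconclusive means maximum activity change between -70% and -50%; inactive means maximum activity change above -50%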; further: on the % scale 0 is the no-effect control and ±100 the full control effect
Target sequence (Q12809 whole entry, looked up): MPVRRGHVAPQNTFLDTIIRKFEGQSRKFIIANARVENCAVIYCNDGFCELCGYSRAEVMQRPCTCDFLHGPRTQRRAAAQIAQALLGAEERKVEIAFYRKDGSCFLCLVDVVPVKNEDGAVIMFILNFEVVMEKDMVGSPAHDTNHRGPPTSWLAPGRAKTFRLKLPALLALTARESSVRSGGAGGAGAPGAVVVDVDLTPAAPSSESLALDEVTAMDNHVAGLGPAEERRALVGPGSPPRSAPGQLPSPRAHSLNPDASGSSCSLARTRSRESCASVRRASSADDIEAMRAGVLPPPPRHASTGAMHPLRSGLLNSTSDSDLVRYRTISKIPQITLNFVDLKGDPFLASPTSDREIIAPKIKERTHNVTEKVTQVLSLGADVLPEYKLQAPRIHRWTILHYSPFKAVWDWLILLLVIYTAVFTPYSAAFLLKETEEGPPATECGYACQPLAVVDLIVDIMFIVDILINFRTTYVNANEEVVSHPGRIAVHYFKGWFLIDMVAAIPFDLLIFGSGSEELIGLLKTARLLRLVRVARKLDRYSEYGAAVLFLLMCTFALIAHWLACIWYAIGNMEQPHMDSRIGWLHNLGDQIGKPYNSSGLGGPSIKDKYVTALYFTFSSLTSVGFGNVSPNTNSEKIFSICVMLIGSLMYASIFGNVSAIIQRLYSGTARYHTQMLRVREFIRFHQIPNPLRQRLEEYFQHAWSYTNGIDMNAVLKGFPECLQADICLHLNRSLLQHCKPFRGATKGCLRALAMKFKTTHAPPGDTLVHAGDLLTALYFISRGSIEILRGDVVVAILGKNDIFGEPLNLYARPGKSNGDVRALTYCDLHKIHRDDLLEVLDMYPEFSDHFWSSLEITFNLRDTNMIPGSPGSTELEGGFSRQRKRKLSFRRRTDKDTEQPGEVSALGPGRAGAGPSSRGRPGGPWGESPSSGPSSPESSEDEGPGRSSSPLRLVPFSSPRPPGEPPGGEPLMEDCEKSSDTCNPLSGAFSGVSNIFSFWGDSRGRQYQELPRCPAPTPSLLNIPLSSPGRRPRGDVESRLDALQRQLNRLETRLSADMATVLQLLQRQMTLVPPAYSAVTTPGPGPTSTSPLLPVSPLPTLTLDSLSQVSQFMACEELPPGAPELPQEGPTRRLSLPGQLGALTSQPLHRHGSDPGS
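U2OS cells were transduced with wild-type KCNH2 virus (2.03 x 10^8 / mL) for 4 h at room temperature, then cultured overnight at 37 C. Thallium flux was read with FluxOr dye. Rate constants were normalized to DMSO controls.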
Glioma ERSR ind: ER stress response induction in glioma | U87-MG GRP78 promoter luciferase reporter, 16 h | Potency, µM, for the others: at the highest dose activation, hits mostly activators | 420,000 tested, 0.02% active | AID 602332; active means well fitted activation curve with a large enough effect; inconclusive means small, poorly fitted or top-dose-only effect; inactive means no such curve, though single readings can be large or run the other way; further: potency means the concentration at half of the fitted maximal effect; series mostly up to about 76 µM; % of control where 0% means no effect; nearly all actives have a fitted effect of over 35% in size
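Stably transfected U87-MG human glioma cells carrying a GRP78-based luminescent sensor were seeded at 1000 cells/well, pin-dosed with compounds and incubated 16 h. Luciferase reagent was then added, and end-point luminescence was read after 10 min at room temperature.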
KCNH2 3.1 inh: KCNH2 3.1 (human) potassium channel inhibition. U2OS KCNH2 3.1, thallium flux FluxOr; hits give low values. activity change, % (tested at about 1.8 µM). 340,000 tested, 0.95% active. AID 720553;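 active means maximum activity change below -70%; inconclusive means maximum activity change from -70% to -50%; inactive means maximum activity change above -50%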;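 further: thallium influx rate constant from kinetic fluorescence after stimulation buffer; on the % scale 0 is the no-effect control and ±100 the full control effect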
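We transduce U2OS cells with the mutant 3.1 virus, culture them overnight, load FluxOr with Red40 quencher for 45 min, then add stimulation buffer and read kinetically for 2 min to derive a normalized rate constant.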
gsp agonist: agonists of gsp mutant (McCune-Albright syndrome) | 340,000 tested, 0.13% active | Potency, µM (series often up to 76.9 µM), inactives show top-dose activation (cAMP increase), usual class: activators | AID 624287 | gsp mutant cells, cAMP HTRF, 30 min; active means well fitted activation curve with a large enough effect; inconclusive means small, poorly fitted or top-dose-only effect, or another doubt; inactive means no such curve, though single readings can be large or run the other way; cell line not stated here;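 further: phosphodiesterase inhibitor Ro 20-1724 added with compounds to block cAMP breakdown; potency means the concentration at half of the fitted maximal effect; nearly all actives have a fitted effect of over 60% in size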
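Cells in DMEM/10% FBS with G418 were pretreated with compounds in DMSO plus […] (300 uM stock) for 30 min at 37C. cAMP was measured by HTRF (cAMP-d2 plus anti-cAMP antibody-K) after 30 min at room temperature.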
gsp antag: antagonists of gsp mutant (McCune-Albright syndrome); gsp-mutant cells, cAMP HTRF, 30 min; Potency, µM (highest dose often 76.9 µM), inactives show at the top dose activity change, negative = inhibition, actives largely listed as inhibitors; 340,000 tested, 0.4% active; calls by dose curve; cell line not stated here;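 further: intracellular cAMP measured with PDE inhibitor Ro 20-1724 present during compound exposure; potency means the concentration at half of the fitted maximal effect; on the % scale 0 is the no-effect control and ±100 the full control effect; nearly all actives have a fitted effect of over 65% in size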
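G418-selected cells were plated in DMEM/10% FBS for 16-24 h at 37C, then treated with compounds plus the PDE inhibitor […] (300 uM solution added) for 30 min at 37C. Intracellular cAMP was measured by HTRF after 30 min lysis at room temperature.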
* hit, by the source's call; [ ] = another dose, or the depositor's remark. Only some compounds are listed: those with a hit (about 1.6% of all), similar ones and a draw of the others.

Screening COc1ccccc1CN1CCC2(CC1)c1ccccc1[C@@H](NC(=O)c1ccco1)[C@@H]2OC returned Glioma ERSR ind -4%.
`COc1ccc(CN2CCCC(c3nc(-c4ccncc4)ncc3-c3ccccc3C)C2)c(OC)c1` (stereo not given) gave Glioma ERSR ind -6%.
For N#Cc1c(N)nc(SCC(=O)NCCc2ccccc2)c(C#N)c1-c1cccs1 the results were Akt phos inh -89%*, hERG WT inh -6, Glioma ERSR ind -5%, KCNH2 3.1 inh -5, gsp agonist inconclusive and gsp antag 0%.
For O=C(c1ccc2c(c1)OCCO2)C1CCN(C(=O)c2ccc(F)cc2)CC1 the results were Akt phos inh inactive, hERG WT inh -159*, Glioma ERSR ind -1%, KCNH2 3.1 inh 5, gsp agonist -4% and gsp antag -8%.
For COc1cc(CNC(=O)CCC(=O)N2C[C@H]3C[C@H](C2)c2cccc(=O)n2C3)cc(OC)c1OC the results were Akt phos inh inactive, hERG WT inh 15, Glioma ERSR ind 0%, KCNH2 3.1 inh 6 and gsp antag 12%.
`O=c1cc(-c2cccc(F)c2)[nH]c2ccccc12` gave Akt phos inh inactive, hERG WT inh 2, Glioma ERSR ind -3%, KCNH2 3.1 inh -71*, gsp agonist 6% and gsp antag 22%.
For CCOC(=O)c1c(NC(=O)CNCCO)sc(C)c1C the results were Akt phos inh inactive, hERG WT inh -9, Glioma ERSR ind -1%, KCNH2 3.1 inh -4, gsp agonist 6% and gsp antag 1%.
Screening CC(=O)c1ccc(F)c(-c2cc(C)cc3c2OC(CNC(=O)C[C@@H]2C[C@@H](C)NC(=S)N2)C3)c1 (stereo not given in full) returned Glioma ERSR ind 0%.
`Cc1ccccc1OCC(O)CN1CCN(CC(O)COc2ccccc2C)CC1` (stereo not given) gave Akt phos inh inactive, hERG WT inh 15, Glioma ERSR ind -3%, KCNH2 3.1 inh -22, gsp agonist 20% and gsp antag 16%.
Screening Cc1ccc(Nc2nc(Cl)nc(NC3CCCCC3)n2)cc1 returned Akt phos inh inactive, hERG WT inh 1, Glioma ERSR ind 2%, KCNH2 3.1 inh -93*, gsp agonist -7%[15.4 µM] and gsp antag 3%.
`CCCCCCCCCC[n+]1ccc(/C=C/c2c(C)[nH]c3ccccc23)c2ccccc21` gave Glioma ERSR ind -12%.
For Cc1ccc(CN2CCC(=O)N(Cc3ccccn3)CC2)c(C)c1 the results were Glioma ERSR ind -2%.
CC(=O)c1ccc(Nc2nc(-c3sc(C)nc3C)cs2)cc1 was read as Akt phos inh inactive, hERG WT inh -134*, Glioma ERSR ind -2%, KCNH2 3.1 inh 5 and gsp agonist -44%.
For NS(=O)(=O)c1ccc(CCNCc2cc(Br)ccc2OCc2ccccc2)cc1 the results were Akt phos inh inactive, hERG WT inh -28, Glioma ERSR ind -5%, KCNH2 3.1 inh -70*, gsp agonist 7% and gsp antag -1%.
Screening c1cc(C2CCCCC2)ccc1Oc1nc(N2CCOCC2)nc(N2CCOCC2)n1 returned Akt phos inh inactive, hERG WT inh 3, Glioma ERSR ind -6%, KCNH2 3.1 inh -71*, gsp agonist 6% and gsp antag -6%.
CC(C)(C)NC(=O)CSc1nncn1NCc1cccc2ccccc12 was read as Akt phos inh -113%*, hERG WT inh 4, Glioma ERSR ind -1%, KCNH2 3.1 inh 3, gsp agonist -2% and gsp antag 0%.
Screening CCn1c(-c2ccccc2F)nc2cc(NC(C)=O)cc(C(=O)N3CCC[C@H]3C(=O)OC)c21 returned Glioma ERSR ind -1%.
`Cc1cccc(C(=O)NCCNC(=O)c2cccc(C)c2)c1` gave Akt phos inh inactive, hERG WT inh -264*, Glioma ERSR ind -1%, gsp agonist -21% and gsp antag -8%.
Screening COc1cc2c(cc1OC)C(C)N(CCN1C(=O)c3ccccc3C1=O)CC2 (stereo not given) returned Akt phos inh inactive, hERG WT inh 2, Glioma ERSR ind -8%, KCNH2 3.1 inh 3, gsp agonist -43% and gsp antag 2%.
Screening Cc1ccccc1OCC(=O)NNC(=O)c1ccc(-c2ccccc2)cc1 returned Akt phos inh -83%*, hERG WT inh -6, Glioma ERSR ind -3%, KCNH2 3.1 inh -13, gsp agonist -15% and gsp antag 13%.
COc1cccc(C(=O)NCC2Cc3c(F)ccc(-c4ncccn4)c3O2)c1OC (stereo not given) was read as Glioma ERSR ind -2%.
For Cc1cc(N2CCN(c3ccc(F)cc3)CC2)nc2cc(O)ccc12 the results were Akt phos inh inactive, hERG WT inh inconclusive, Glioma ERSR ind -4%, KCNH2 3.1 inh -79*, gsp agonist 8% and gsp antag -1%.
`Cc1ccccc1C(=O)Nc1ccnn1C1CCN(CCCc2ccccc2)CC1` gave Akt phos inh inactive, hERG WT inh -139*, Glioma ERSR ind 0%, KCNH2 3.1 inh -106*, gsp agonist -30% and gsp antag 9%.
`OC1CCN(Cc2ccc3c(c2)CN(Cc2ccc(Oc4ncccn4)cc2)CCO3)CC1` gave Glioma ERSR ind -4%.
`CC(=O)NC(Cc1ccccc1)Cc1ccccc1` gave Akt phos inh inactive, hERG WT inh -15, Glioma ERSR ind -2%, KCNH2 3.1 inh -11, gsp agonist 13%[15.4 µM] and gsp antag 1%.
CCCCOc1ccc(-n2nc(C)cc2C)nn1 was read as Akt phos inh -101%*, hERG WT inh -8, Glioma ERSR ind -1%, KCNH2 3.1 inh 2, gsp agonist -6% and gsp antag -5%.
`CCOC(=O)N1CCN(c2ccc(C(C)=O)cc2F)CC1` gave Akt phos inh inactive, hERG WT inh -6, Glioma ERSR ind -3%, KCNH2 3.1 inh 6, gsp agonist -52% and gsp antag -7%.

Bioassay records: PubChem, National Center for Advancing Translational Sciences (NCATS)
